Drawing on PubChem BioAssay (NCI), this text covers growth for nine compounds.

The panel holds about 83,000 compounds, 20% with a hit somewhere; the sample as a whole holds those more often.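 Each cell line was grown in a 96-well plate and treated with one concentration of compound for 48 hours. Values below 10 were considered active.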 Unmarked numbers belong to inactive results. The source made the active and inactive calls.

Test systems include SK-MEL-2 melanoma; EKVX NSCLC; SN12C renal; UO-31 renal; TK-10 renal; ACHN renal; CAKI-1 renal; A498 renal; CCRF-CEM leukemia; MOLT-4 leukemia; SR leukemia; RPMI-8226 leukemia; OVCAR-5 ovarian; OVCAR-4 ovarian; IGROV1 ovarian; OVCAR-3 ovarian; HS 578T breast; NCI/ADR-RES ovarian; OVCAR-8 ovarian; SK-OV-3 ovarian.
Holding throughout (assay): NCI-60 one-dose screen, 48 h (100 = growth as untreated, 0 = no growth, -100 = all killed)
Common to all, as to settings: 10 µM unless noted

`CCOC(=O)c1cnc2cc(Cl)c(F)cc2c1Nc1cccc(NS(C)(=O)=O)c1`: the growth with SK-MEL-2 melanoma was 113%; in the assay with EKVX NSCLC, 90.8%; in the assay with SN12C renal, 100%; in the assay on UO-31 renal, 73.3%; with TK-10 renal it was 124%; with ACHN renal, 93.5%. The growth with CAKI-1 renal was 86.2%; in the assay on A498 renal, 78.9%; with CCRF-CEM leukemia, 103%; in the assay with MOLT-4 leukemia, 99.9%; with SR leukemia, 112%; with RPMI-8226 leukemia it was 105%. Moreover, the growth in the assay with OVCAR-5 ovarian was 93.2%; with OVCAR-4 ovarian it was 95.5%; in the assay with IGROV1 ovarian it was 91%; with OVCAR-3 ovarian it was 102%; with HS 578T breast, 93.7%; with NCI/ADR-RES ovarian, 81%.

Regarding `COC(/C=C/c1ccc([N+](=O)[O-])cc1)OC`, the growth in the assay with SK-MEL-2 melanoma is 99%; in the assay with EKVX NSCLC, 101%; in the assay on SN12C renal, 92.8%; with UO-31 renal, 93.2%; in the assay with TK-10 renal, 103%; in the assay on ACHN renal it was 107%. The growth with CAKI-1 renal is 102%; in the assay on A498 renal, 111%; in the assay with CCRF-CEM leukemia, 39.6%; with MOLT-4 leukemia, 69.4%; with SR leukemia, 31.6%; with OVCAR-8 ovarian, 84.4%. Further, the growth in the assay with OVCAR-5 ovarian was 99.8%; with OVCAR-4 ovarian it was 96.6%; with SK-OV-3 ovarian, 110%; in the assay with IGROV1 ovarian, 89%; with OVCAR-3 ovarian it was 120%; in the assay with HS 578T breast it was 122%. In the assay with NCI/ADR-RES ovarian, the growth is 96%.

Turning to `COCCOC(=O)C1=C(C)NC(=S)NC1c1ccc2c(c1)OCO2` (stereo not drawn), the growth was 93% in the assay with SK-MEL-2 melanoma; 105% in the assay on EKVX NSCLC; 104% in the assay on SN12C renal; 87.8% with UO-31 renal; 104% in the assay on TK-10 renal; 106% with ACHN renal. For the same compound, the growth with CAKI-1 renal is 99.8%; in the assay on A498 renal, 96.1%; in the assay with CCRF-CEM leukemia it was 104%; in the assay with MOLT-4 leukemia, 96.9%; in the assay with SR leukemia it was 95.5%; with OVCAR-8 ovarian it was 102%. Moreover, the growth is 109% in the assay with OVCAR-5 ovarian; 103% in the assay with OVCAR-4 ovarian; 103% with SK-OV-3 ovarian; 105% in the assay on IGROV1 ovarian; 111% with OVCAR-3 ovarian; 104% in the assay on HS 578T breast. Moreover, in the assay with NCI/ADR-RES ovarian, the growth is 103%.

As to `Nc1cccc(-c2nc3sccn3c2-c2ccnc(NCCCNS(=O)(=O)c3ccc(C(F)(F)F)cc3)n2)c1`, the growth in the assay on SK-MEL-2 melanoma is -21.7% (active); in the assay with EKVX NSCLC it was 21.1%; in the assay with SN12C renal it was 12.8%; in the assay on UO-31 renal, -8.25% (active); in the assay with TK-10 renal, 47.5%; with ACHN renal it was 6.33% (active). In addition, the growth in the assay on CAKI-1 renal is 18.3%; in the assay with A498 renal, 11.2%; with CCRF-CEM leukemia, 6.17% (active); in the assay with MOLT-4 leukemia, -29.6% (active); with SR leukemia, 15.5%; with OVCAR-8 ovarian, 7.14% (active). The growth in the assay with OVCAR-5 ovarian is 40.9%; with OVCAR-4 ovarian, -1% (active); in the assay with SK-OV-3 ovarian, 23.8%; with IGROV1 ovarian, 4.78% (active); in the assay with OVCAR-3 ovarian, 6.08% (active); in the assay on HS 578T breast it was 12.3%.

For the compound `COc1ccc(CCN2CCCn3c2nc2ccccc2c3=O)cc1`, the growth was 51.1% with SK-MEL-2 melanoma; 45.7% in the assay on EKVX NSCLC; 45% in the assay with SN12C renal; 41.1% in the assay with UO-31 renal; 69.3% with TK-10 renal; 40.4% in the assay with ACHN renal. In addition, the growth is 41.7% with CAKI-1 renal; -3.97% (active) with A498 renal; 21.1% in the assay with CCRF-CEM leukemia; 18.5% in the assay with MOLT-4 leukemia; 24.8% in the assay on SR leukemia; 29.9% with RPMI-8226 leukemia. Further, the growth in the assay on OVCAR-8 ovarian is 28.8%; in the assay on OVCAR-4 ovarian, 41.9%; in the assay on IGROV1 ovarian, 40.3%; with OVCAR-3 ovarian, -4.64% (active); in the assay with HS 578T breast, 38.9%; in the assay on NCI/ADR-RES ovarian, 14.7%.

Take `O=C(O)c1cccc2c1-c1ccccc1C2=O`: the growth was 98.4% with SK-MEL-2 melanoma; 90.3% in the assay with EKVX NSCLC; 84.2% in the assay on SN12C renal; 94.3% with UO-31 renal; 91.1% in the assay on TK-10 renal; 94.4% in the assay with ACHN renal. Moreover, the growth is 65.1% in the assay on CAKI-1 renal; 96.1% with A498 renal; 84.2% in the assay with CCRF-CEM leukemia; 99.4% in the assay with MOLT-4 leukemia; 94.2% in the assay on SR leukemia; 103% with OVCAR-8 ovarian. Moreover, the growth with OVCAR-5 ovarian is 92.2%; with OVCAR-4 ovarian, 105%; in the assay with SK-OV-3 ovarian it was 103%; with IGROV1 ovarian it was 85%; with OVCAR-3 ovarian, 102%; in the assay with HS 578T breast it was 97.7%. Further, the growth in the assay on NCI/ADR-RES ovarian is 100%.

For the compound `CNC(=O)c1cc(Oc2ccc3nc(NC(=O)Nc4ccc(CN5CCOCC5)c(C(F)(F)F)c4)sc3c2)ccn1`, the growth was 32.9% with SK-MEL-2 melanoma; 25.4% in the assay on EKVX NSCLC; 27.8% in the assay with SN12C renal; 26.6% in the assay on UO-31 renal; 43.9% in the assay with TK-10 renal; 16.2% in the assay on ACHN renal. For the same compound, the growth with CAKI-1 renal was 19.4%; with A498 renal, 9.05% (active); in the assay on CCRF-CEM leukemia, 17.7%; in the assay with MOLT-4 leukemia, 3.75% (active); in the assay on SR leukemia it was -0.0928% (active); with RPMI-8226 leukemia it was 5.34% (active). In addition, the growth in the assay with OVCAR-5 ovarian is 38.6%; in the assay with OVCAR-4 ovarian, 20%; in the assay on SK-OV-3 ovarian, 79.1%; in the assay on IGROV1 ovarian, 40%; in the assay with OVCAR-3 ovarian, 6.85% (active); in the assay on HS 578T breast it was 47.3%. Besides, in the assay on NCI/ADR-RES ovarian, the growth was 4.65% (active).

`CCN(CC)Cc1cc(Nc2c3ccccc3nc3cc(Cl)ccc23)ccc1O`: the growth was -74.2% (active) in the assay with SK-MEL-2 melanoma; -55.1% (active) in the assay on EKVX NSCLC; -36.9% (active) in the assay with SN12C renal; -72.9% (active) in the assay on UO-31 renal; -65.6% (active) with TK-10 renal; -97.3% (active) in the assay with ACHN renal. Besides, the growth in the assay on CAKI-1 renal is -75% (active); with A498 renal, -61.4% (active); with CCRF-CEM leukemia, -11.9% (active); in the assay with MOLT-4 leukemia it was -28.9% (active); in the assay with SR leukemia, -37.1% (active); in the assay with RPMI-8226 leukemia, -21.1% (active). Further, the growth in the assay on OVCAR-5 ovarian is -15.3% (active); in the assay on OVCAR-4 ovarian, -97.8% (active); with SK-OV-3 ovarian, -2.76% (active); in the assay with IGROV1 ovarian it was 2.96% (active); in the assay with OVCAR-3 ovarian, -92.2% (active); in the assay on HS 578T breast, -30.9% (active). In addition, the growth in the assay with NCI/ADR-RES ovarian is -38.5% (active).

Regarding `Nc1nc2ccc(-c3nc4ccc5[nH]ncc5c4c4c3CCC4)cc2s1`, the growth in the assay with SK-MEL-2 melanoma is 21.5%; in the assay with EKVX NSCLC, 19.4%; in the assay with SN12C renal, 28.4%; in the assay with UO-31 renal, 14.7%; with TK-10 renal, 22.3%; with ACHN renal, 17.7%. Further, the growth in the assay on CAKI-1 renal was 1.07% (active); with A498 renal, -9.59% (active); in the assay with CCRF-CEM leukemia it was 17.3%; in the assay with MOLT-4 leukemia, 18.5%; in the assay on SR leukemia it was 20.7%; in the assay on RPMI-8226 leukemia it was -49% (active). Further, the growth is 47.6% in the assay with OVCAR-5 ovarian; 19.3% in the assay with OVCAR-4 ovarian; -21.7% (active) in the assay with SK-OV-3 ovarian; 21.4% with IGROV1 ovarian; 39.4% in the assay with OVCAR-3 ovarian; 7.12% (active) in the assay with HS 578T breast. In the assay on NCI/ADR-RES ovarian, the growth is 27.8%.
